Assay outcomes: PubChem BioAssay, several laboratories
Sampled rows, rich in hits. Any-hit rate of the full collection: about 4.5%.
GDH-TPI counter-1 – counter-screen for M. tuberculosis FBA inhibitors: GDH-TPI coupled enzymes; GDH-TPI coupled enzyme counterscreen, NADH absorbance; inhibition, % at 4.8 µM; 360,000 tested, 1.2% active; in the data active means inhibition above about 30%;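 further: 0% = DMSO wells and 100% = wells lacking the enzyme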
PrPC surface inh – cell surface PrPC inhibition, primary TR-FRET screen. inhibition, % at 13.8 µM. 370,000 tested, 0.43% active. P04156. TR-FRET read-out. AID 720596; in the data active means inhibition above about 24%; further: 0% = median of the test wells and 100% = reference compound wells
FBA Mtb inh – inhibitors of M. tuberculosis fructose-bisphosphate aldolase. P9WQA3. purified M. tuberculosis FBA, fluorescence read-out. inhibition, % at 1 µM. 360,000 tested, 2.3% active. AID 588726;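 further: 0% = vehicle and 100% = reference inhibitor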
Target sequence (P9WQA3 whole entry, looked up): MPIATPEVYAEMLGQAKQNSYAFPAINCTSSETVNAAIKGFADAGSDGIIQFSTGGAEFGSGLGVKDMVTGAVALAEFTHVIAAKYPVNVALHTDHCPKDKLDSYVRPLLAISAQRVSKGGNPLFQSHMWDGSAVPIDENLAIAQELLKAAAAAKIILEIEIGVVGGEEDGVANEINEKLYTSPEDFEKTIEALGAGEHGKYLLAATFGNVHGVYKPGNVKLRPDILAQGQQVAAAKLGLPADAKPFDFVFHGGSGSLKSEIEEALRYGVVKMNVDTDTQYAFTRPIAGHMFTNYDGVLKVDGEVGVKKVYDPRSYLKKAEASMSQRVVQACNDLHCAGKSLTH
PrP UTR inh – suppresses PrP 5' UTR mRNA reporter expression. inhibition, % (concentration not given with the values). 340,000 tested, 0.35% active. cell-based PrP 5' UTR mRNA reporter, plate reader. AID 488862; in the data active means inhibition above about 52%; further: 0 = median of the neutral control wells
PfHsp40 rescue – rescue of PfHsp40-mediated yeast toxicity | S. cerevisiae expressing PfHsp40, growth rescue, ATP luminescence | growth rescue, % at 12.5 µM | 340,000 tested, 0.68% active; in the data active means growth rescue above about 28%, passing the limit was not always enough; inconclusive means no clear call, values can overlap the other calls;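 further: yeast W303a lacking pdr1 and pdr3 grown in galactose medium; growth measured after three days at 30 °C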
BJeLR lethal – kills HRASV12-expressing BJeLR cells. BJeLR (HRASV12) viability, CellTiter-Glo ATP luminescence, 48 h. inhibition, % (concentration not given with the values). 300,000 tested, 0.17% active. AID 1554; in the data active means inhibition above about 50%; inconclusive means no clear call, values can overlap the other calls
Mtb FBA inh conf – Mtb FBA inhibition, confirmed; 5,600 tested, 78% active; purified M. tuberculosis FBA, fluorescence read-out; inhibition, % at 1 µM; shares compounds with FBA Mtb inh;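 further: 0% = vehicle wells and 100% = reference inhibitor wells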
GDH-TPI counter-2 – GDH-TPI inhibition counter-screen for FBA inhibitors | shares compounds with FBA Mtb inh | GDH-TPI coupled enzyme counterscreen, fluorescence | inhibition, % at 1 µM | 5,600 tested, 81% active; in the data active means inhibition above about 10%
* marks the source's active call; other numbers are inactive results; ? = inconclusive; . = not tested or not shown; + = active, no number. Unless noted, no stated cut-off is given here; in the data, active means inhibition above about 27%; inactive means the rest.

SMILES	GDH-TPI counter-1	PrPC surface inh	FBA Mtb inh	PrP UTR inh	PfHsp40 rescue	BJeLR lethal	Mtb FBA inh conf	GDH-TPI counter-2
NNC(=O)c1ccc(CSc2nc3ccccc3s2)cc1	6	13	-4	-33	1	11	.	.
COc1ccc(C2C(C(=O)Nc3ccc(Cl)c(Cl)c3)CCC(=O)N2c2ccc(OC)cc2)cc1 (stereo not given)	.	-4	.	.	.	.	.	.
CC(=O)N(C(C)=O)c1ncc2c([nH]c3ccccc32)c1C#N	11	-6	38*	22	0	2	+	189*
Cc1ccc(NC(=O)Nc2cccc(Cl)c2)c(C(=O)O)c1	-1	-2	94*	-15	0	-5	104*	78*
N#CC(C(=O)CCN1C(=O)C2CC=CCC2C1=O)c1nc2ccccc2[nH]1 (stereo not given)	19	3	47*	-14	0	2	26	20*
Cc1ccc(C(=O)N2CCN(c3ccc(C(F)(F)F)cn3)CC2)cc1	0	-1	4	-13	2	-3	.	.
CCn1c(SCC(=O)NNC(=O)c2ccc(C)cc2)nnc1C1CC1	6	4	0	1	-1	-4	.	.
COc1ccc(OC)c(/C=N/NC(=O)c2[nH]ncc2Br)c1	21	5	39*	.	.	-7	+	+
CCOc1ccc(Cl)cc1CSc1n[nH]c(CC)n1	1	2	35*	5	0	0	5	0
Cc1cc(=O)oc2cc(OCC(O)Cn3ccnc3)ccc12 (stereo not given)	27	8	43*	6	-1	13	10	-1
Cc1oc(=O)c(NC(=O)c2ccccc2)cc1C(C)O (stereo not given)	14	1	3	-5	-1	-3	.	.
COc1cccc(CC(NC(C)=O)C(=O)NC2CCN(c3nc(C)cc(C)c3C#N)CC2)c1 (stereo not given)	-3	8	29*	-27	0	0	58*	52*
O=C(O)CCc1nn2c3ccccc3n(Cc3ccccc3)c2nc1=O	4	-4	36*	-28	-1	-4	3	0
CCN(CC)C(=O)c1cc2c(=O)n3cccc(C)c3nc2s1	12	-23	69*	-26	-1	-22	148*	143*
CC(=O)Nc1cccc2c1C(=O)NC2=O	2	0	28*	-24	0	10	54*	43*
O=C1CCC[C@H]2C[C@H](NCc3ccc(Cl)cc3)CC[C@]23CCCN13	.	-12	.	.	.	.	.	.
Cc1ccc(C(=O)NCC(=O)OCc2nc3sc(C)c(C)c3c(=O)[nH]2)cc1	.	1	.	.	.	.	.	.
Nc1nc(Nc2ccccc2)nc2c1ncn2[C@@H]1O[C@H](CO)[C@@H](O)[C@H]1O	11	11	0	3	24	4	.	.
O=C(NCCc1ccccc1)OCc1cn(Cc2cc(F)ccc2F)nn1	.	-7	.	.	.	.	.	.
O=C(O)COc1ccc2c3c(c(=O)oc2c1)CCC3	6	-1	96*	-14	0	2	72*	47*
COc1ccc2oc(C(=O)OC(C)C(=O)N(C)c3ccccc3)c(C)c2c1 (stereo not given)	8	0	31*	-3	-1	2	+	+
COc1ccc(CN2CCN(C(=O)CC(C)C)CC2)cc1	9	-1	3	-20	2	2	.	.
COc1ccc(N2C(N)=NC(N)=NC2(C)C)cc1	4	1	0	-20	0	6	.	.
COc1ccc(CNC(=O)COc2cc3c(c4oc(=O)cc(C)c24)CCC(C)(C)O3)cc1OC	14	1	39*	-25	1	6	54*	38*
CNc1ccc2ncc(-c3ccc(OC)c(OC)c3)n2n1	17	-8	44*	.	.	.	11	7
